Common to all, as to test: DAPPL (digital affinity profiling via proximity ligation, sequencing); 10 mM Tris-HCl pH 7.5, 50 mM NaCl, 1 mM DTT, 4% glycerol, room temperature, 30 min; GST-TFs on glutathione beads, 16-mer random dsDNA library, 0.1% formaldehyde crosslink after washing; high values mean tight binding
The target in assay [1] is T1, FEV (Homo sapiens, UniProt Q99581 1-238).
T1 sequence: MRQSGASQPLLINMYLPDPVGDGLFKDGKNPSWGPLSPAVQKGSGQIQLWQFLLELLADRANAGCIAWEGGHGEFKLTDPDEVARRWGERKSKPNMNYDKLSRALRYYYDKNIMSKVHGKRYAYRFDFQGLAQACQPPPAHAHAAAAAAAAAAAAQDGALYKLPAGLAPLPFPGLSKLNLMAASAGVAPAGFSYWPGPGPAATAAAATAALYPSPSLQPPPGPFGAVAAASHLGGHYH
As to conditions: protein: recombinant; tags: N-terminal GST; dsDNA, one strand shown. The essentials: (§1)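 Human transcription factors fused to GST were expressed in yeast, captured on glutathione beads, given DNA barcodes and pooled with a GST-only negative control. Pools were incubated with 200 nmole of a 16-mer random double-stranded DNA library in Tris/NaCl/DTT/glycerol buffer at room temperature for 30 min. They were then washed, crosslinked with 0.1% formaldehyde, proximity-ligated (BsaI/T4 ligase, 1 h, 37 °C), PCR-amplified and sequenced on an Illumina NextSeq500. Binding signal is each 6-mer's read frequency for a factor divided by its frequency for the GST control.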

Assay [2] deals with ETV5 (Homo sapiens, UniProt P41161 1-510). To be noted: protein: recombinant; tags: N-terminal GST; dsDNA, one strand shown. The essentials: as §1
The target in assay [3] is HSF1 (Homo sapiens, UniProt Q00613 1-529). As to conditions: protein: recombinant; tags: N-terminal GST; chain copies: 3; dsDNA, one strand shown. The essentials: as §1
Assay [4] concerns the target T2, SPIC (Homo sapiens, UniProt Q8N5J4 1-248).
T2 sequence: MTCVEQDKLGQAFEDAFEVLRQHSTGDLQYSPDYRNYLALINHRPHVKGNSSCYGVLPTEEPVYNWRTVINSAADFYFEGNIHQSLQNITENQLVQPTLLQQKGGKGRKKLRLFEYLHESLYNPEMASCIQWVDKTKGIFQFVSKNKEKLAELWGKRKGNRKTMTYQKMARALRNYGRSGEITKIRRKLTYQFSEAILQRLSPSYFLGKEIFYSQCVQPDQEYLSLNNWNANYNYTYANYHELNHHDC
As to conditions: protein: recombinant; tags: N-terminal GST; dsDNA, one strand shown. The essentials:
as §1

The target in assay [5] is ELF4 (Homo sapiens, UniProt Q99607 1-663). To be noted: protein: recombinant; tags: N-terminal GST; dsDNA, one strand shown. The essentials: as §1
The target in assay [6] is T3, ELK4 (Homo sapiens, UniProt P28324-2 1-405).
T3 sequence: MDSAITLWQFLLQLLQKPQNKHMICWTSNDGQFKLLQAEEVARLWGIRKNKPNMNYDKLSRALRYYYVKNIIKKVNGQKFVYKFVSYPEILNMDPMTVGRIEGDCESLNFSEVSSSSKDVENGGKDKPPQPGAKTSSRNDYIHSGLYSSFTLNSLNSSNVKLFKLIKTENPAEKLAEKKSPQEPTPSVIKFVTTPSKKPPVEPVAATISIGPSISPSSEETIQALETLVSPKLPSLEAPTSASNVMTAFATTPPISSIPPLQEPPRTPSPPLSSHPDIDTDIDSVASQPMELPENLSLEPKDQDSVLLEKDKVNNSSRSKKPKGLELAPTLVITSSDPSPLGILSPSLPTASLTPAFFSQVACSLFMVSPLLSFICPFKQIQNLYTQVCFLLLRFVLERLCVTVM
As to conditions: protein: recombinant; tags: N-terminal GST; dsDNA, one strand shown. The essentials: as §1

For assay [7], the target named is T4, ETV2 (Homo sapiens, UniProt O00321 1-342).
T4 sequence: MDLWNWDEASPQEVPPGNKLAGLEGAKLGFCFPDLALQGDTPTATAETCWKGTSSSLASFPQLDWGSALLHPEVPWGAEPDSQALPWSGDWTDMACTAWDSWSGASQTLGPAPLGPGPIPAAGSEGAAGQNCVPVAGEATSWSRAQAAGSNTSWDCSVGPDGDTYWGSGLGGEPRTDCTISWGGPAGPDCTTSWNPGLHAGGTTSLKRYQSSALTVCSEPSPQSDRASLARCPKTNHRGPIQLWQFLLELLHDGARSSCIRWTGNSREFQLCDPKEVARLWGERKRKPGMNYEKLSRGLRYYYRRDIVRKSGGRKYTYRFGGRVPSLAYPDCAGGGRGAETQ
To be noted: protein: recombinant; tags: N-terminal GST; dsDNA, one strand shown. The essentials: as §1

For assay [8], the target named is T5, ELF3 (Homo sapiens, UniProt P78545 1-371).
T5 sequence: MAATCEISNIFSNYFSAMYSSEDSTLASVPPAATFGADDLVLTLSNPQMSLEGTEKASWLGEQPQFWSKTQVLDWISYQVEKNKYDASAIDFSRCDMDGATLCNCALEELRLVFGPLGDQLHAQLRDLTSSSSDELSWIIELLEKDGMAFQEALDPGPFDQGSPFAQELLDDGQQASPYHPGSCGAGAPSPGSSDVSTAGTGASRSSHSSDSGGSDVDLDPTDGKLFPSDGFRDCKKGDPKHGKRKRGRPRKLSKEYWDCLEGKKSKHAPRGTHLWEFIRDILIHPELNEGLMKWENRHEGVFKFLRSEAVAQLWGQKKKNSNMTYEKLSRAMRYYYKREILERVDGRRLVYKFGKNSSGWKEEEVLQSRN
As to conditions: protein: recombinant; tags: N-terminal GST; dsDNA, one strand shown. The essentials: as §1

The target in assay [9] is CRX (Homo sapiens, UniProt O43186 1-299). As to conditions: protein: recombinant; tags: N-terminal GST; dsDNA, one strand shown. The essentials: as §1
Assay [10] concerns the target ETV1 (Homo sapiens, UniProt P50549 1-477). As to conditions: protein: recombinant; tags: N-terminal GST; dsDNA, one strand shown. The essentials: as §1
In assay [11] the target is T6, ERF (Homo sapiens, UniProt P50548 1-548).
T6 sequence: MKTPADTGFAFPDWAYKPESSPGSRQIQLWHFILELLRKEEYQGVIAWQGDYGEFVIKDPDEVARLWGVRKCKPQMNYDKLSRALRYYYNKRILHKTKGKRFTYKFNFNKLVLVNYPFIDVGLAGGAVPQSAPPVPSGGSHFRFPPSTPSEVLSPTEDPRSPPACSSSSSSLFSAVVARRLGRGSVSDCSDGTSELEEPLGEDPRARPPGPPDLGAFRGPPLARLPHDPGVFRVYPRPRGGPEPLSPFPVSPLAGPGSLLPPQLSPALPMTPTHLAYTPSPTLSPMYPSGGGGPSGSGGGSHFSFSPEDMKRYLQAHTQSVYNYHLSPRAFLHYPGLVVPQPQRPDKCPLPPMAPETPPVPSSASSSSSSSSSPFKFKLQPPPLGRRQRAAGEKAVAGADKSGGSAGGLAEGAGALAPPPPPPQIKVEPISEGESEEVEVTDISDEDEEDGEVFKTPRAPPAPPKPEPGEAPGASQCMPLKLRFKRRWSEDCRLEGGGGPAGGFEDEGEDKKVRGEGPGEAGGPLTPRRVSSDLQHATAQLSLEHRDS
To be noted: protein: recombinant; tags: N-terminal GST; dsDNA, one strand shown. The essentials:
as §1

Assay [12] has as its target T7, ETV3L (Homo sapiens, UniProt Q6ZN32 1-361).
T7 sequence: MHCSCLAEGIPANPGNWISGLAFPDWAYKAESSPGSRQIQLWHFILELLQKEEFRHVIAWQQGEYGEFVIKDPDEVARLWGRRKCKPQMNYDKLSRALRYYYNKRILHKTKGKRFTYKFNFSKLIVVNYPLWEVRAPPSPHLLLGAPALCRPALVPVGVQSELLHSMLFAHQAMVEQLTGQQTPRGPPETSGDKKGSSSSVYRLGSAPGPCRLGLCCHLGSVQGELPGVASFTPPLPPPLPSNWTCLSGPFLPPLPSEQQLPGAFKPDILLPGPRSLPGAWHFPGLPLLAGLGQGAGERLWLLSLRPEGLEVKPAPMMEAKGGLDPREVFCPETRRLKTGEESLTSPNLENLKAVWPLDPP
As to conditions: protein: recombinant; tags: N-terminal GST; dsDNA, one strand shown. The essentials: as §1

For assay [13], the target named is T8, ETS2 (Homo sapiens, UniProt P15036 1-469).
T8 sequence: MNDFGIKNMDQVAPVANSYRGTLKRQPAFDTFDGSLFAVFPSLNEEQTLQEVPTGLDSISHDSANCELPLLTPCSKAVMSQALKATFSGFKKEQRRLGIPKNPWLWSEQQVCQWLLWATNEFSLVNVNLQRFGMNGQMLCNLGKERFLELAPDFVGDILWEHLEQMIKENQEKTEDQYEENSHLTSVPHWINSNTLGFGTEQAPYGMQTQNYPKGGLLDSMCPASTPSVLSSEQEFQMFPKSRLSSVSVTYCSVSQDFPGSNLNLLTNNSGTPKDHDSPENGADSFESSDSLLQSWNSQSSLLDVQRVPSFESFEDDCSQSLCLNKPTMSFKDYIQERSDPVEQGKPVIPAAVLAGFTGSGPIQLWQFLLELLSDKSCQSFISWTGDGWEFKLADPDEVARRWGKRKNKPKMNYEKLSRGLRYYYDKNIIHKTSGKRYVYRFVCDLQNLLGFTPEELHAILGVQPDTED
As to conditions: protein: recombinant; tags: N-terminal GST; dsDNA, one strand shown. The essentials:
as §1

The target of assay [14] is T9, SPDEF (Homo sapiens, UniProt O95238 1-335).
T9 sequence: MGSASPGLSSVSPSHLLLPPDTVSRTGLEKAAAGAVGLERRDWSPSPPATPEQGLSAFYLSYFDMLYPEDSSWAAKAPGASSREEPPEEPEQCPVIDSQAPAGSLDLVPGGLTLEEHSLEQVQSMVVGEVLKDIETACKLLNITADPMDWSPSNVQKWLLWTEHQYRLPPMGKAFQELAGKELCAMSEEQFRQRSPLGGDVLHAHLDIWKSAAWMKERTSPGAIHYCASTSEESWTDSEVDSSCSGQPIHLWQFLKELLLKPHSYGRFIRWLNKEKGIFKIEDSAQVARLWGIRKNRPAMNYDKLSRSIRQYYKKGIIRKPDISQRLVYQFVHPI
To be noted: protein: recombinant; tags: N-terminal GST; dsDNA, one strand shown. The essentials:
as §1

Assay [15] addresses T10, ETV7 (Homo sapiens, UniProt Q9Y603 1-341).
T10 sequence: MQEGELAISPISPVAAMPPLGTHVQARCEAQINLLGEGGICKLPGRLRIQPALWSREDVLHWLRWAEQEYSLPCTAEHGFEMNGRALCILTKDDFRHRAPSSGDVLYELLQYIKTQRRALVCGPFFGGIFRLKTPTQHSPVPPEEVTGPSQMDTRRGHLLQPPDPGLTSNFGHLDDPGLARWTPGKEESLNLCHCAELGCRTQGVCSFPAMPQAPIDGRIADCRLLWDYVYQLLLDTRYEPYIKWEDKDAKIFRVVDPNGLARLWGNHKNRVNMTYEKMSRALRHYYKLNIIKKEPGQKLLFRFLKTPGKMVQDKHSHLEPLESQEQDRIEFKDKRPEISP
To be noted: protein: recombinant; tags: N-terminal GST; dsDNA, one strand shown. The essentials: as §1

In assay [16] the target is T11, ELF5 (Homo sapiens, UniProt Q9UKW6-2 1-255).
T11 sequence: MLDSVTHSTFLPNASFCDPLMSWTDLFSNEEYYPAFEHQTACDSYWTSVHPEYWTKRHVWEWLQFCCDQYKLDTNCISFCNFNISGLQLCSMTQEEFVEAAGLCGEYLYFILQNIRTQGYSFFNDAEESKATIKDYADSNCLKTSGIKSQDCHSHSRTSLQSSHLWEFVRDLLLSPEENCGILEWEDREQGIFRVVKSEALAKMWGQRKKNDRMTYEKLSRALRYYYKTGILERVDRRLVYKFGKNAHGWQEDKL
To be noted: protein: recombinant; tags: N-terminal GST; dsDNA, one strand shown. The essentials:
as §1

In assay [17] the target is T12, ETV3 (Homo sapiens, UniProt P41162-2 1-143).
T12 sequence: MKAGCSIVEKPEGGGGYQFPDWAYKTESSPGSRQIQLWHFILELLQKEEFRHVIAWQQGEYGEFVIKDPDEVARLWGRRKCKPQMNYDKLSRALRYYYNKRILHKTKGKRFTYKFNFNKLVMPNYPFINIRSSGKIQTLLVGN
As to conditions: protein: recombinant; tags: N-terminal GST; dsDNA, one strand shown. The essentials:
as §1

Assay [18] deals with ETV6 (Homo sapiens, UniProt P41212 1-452). As to conditions: protein: recombinant; tags: N-terminal GST; dsDNA, one strand shown. The essentials:
as §1

Chain of ETV6 (P41212 whole entry): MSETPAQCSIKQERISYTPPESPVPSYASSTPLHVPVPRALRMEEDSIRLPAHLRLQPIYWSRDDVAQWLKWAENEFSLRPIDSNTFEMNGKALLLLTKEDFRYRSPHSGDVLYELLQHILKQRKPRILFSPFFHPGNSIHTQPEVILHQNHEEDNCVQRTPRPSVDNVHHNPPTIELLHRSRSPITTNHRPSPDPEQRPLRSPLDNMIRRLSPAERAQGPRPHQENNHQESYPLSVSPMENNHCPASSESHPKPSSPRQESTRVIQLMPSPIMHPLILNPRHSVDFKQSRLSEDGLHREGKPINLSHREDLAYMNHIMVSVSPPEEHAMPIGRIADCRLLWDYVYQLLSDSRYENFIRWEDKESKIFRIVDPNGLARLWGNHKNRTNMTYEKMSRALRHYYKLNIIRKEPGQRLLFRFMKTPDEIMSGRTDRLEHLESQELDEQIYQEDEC
Chain of ELF4 (Q99607 whole entry): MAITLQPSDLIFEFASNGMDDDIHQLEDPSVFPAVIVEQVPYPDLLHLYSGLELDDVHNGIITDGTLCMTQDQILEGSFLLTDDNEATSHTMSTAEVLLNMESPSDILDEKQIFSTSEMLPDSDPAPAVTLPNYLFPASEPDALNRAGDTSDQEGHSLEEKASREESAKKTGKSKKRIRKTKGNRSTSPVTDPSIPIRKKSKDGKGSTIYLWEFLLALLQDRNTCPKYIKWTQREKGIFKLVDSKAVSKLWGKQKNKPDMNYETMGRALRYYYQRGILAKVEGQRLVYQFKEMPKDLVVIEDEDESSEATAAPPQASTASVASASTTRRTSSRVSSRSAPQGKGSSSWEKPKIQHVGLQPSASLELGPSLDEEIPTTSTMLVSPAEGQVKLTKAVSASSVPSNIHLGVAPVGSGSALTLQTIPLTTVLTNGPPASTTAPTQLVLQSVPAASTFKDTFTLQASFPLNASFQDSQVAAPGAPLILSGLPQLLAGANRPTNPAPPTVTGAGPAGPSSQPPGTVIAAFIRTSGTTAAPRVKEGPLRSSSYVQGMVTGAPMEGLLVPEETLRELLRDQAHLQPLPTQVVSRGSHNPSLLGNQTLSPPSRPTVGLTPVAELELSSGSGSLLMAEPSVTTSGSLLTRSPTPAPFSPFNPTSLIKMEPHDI
Chain of CRX (O43186 whole entry): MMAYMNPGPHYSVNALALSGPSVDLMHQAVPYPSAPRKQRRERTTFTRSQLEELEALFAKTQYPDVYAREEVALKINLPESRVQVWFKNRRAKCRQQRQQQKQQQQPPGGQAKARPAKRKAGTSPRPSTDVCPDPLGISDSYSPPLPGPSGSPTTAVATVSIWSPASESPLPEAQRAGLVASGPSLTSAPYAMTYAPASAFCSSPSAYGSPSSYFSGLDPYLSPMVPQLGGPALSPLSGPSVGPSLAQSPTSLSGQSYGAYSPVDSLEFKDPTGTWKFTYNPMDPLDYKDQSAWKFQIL
Chain of HSF1 (Q00613 whole entry): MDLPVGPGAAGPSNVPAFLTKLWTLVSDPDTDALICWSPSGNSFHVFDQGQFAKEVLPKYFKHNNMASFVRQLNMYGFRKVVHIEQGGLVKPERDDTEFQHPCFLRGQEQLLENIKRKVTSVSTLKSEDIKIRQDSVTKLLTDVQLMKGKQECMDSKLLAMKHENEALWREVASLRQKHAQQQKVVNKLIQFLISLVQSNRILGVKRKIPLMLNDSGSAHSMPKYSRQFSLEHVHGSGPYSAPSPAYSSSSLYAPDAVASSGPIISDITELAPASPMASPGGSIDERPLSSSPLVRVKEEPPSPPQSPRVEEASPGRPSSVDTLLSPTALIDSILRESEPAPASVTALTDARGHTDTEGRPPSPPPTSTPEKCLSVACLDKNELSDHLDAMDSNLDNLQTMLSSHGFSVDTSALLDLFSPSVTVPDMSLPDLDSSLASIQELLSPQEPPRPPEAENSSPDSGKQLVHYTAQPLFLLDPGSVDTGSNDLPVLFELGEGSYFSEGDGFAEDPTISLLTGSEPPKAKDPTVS
Chain of ETV5 (P41161 whole entry): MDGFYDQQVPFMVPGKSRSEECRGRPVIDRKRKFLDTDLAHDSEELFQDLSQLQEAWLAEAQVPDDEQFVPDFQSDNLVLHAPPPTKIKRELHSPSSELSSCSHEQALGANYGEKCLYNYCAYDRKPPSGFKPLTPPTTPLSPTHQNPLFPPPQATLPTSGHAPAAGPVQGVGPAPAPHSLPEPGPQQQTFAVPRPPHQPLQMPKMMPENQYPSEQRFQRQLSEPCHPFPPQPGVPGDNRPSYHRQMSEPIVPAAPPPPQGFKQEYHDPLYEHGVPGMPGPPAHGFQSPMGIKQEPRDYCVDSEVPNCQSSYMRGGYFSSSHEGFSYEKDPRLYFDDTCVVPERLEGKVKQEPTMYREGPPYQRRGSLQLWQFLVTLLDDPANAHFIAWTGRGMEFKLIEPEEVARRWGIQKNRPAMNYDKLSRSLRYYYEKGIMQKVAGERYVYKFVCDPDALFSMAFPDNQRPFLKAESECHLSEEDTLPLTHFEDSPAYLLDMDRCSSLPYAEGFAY
Chain of ETV1 (P50549 whole entry): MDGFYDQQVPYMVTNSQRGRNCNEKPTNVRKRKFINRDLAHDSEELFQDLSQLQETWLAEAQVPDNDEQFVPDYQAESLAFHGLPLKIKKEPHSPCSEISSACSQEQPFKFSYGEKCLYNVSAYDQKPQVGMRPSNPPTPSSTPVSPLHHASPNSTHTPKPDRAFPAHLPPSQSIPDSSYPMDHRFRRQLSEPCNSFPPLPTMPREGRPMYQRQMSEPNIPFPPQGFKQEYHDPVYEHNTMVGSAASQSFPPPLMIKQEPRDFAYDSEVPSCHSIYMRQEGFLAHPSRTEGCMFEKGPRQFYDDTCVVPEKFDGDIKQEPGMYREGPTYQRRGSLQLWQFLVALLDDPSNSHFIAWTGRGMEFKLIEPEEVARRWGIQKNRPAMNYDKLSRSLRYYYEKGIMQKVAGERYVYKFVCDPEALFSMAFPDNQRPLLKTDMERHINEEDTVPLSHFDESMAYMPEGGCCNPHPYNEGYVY

Regarding ATTTGA, the binding signal in assay [1] is 1.17 fold enrichment (6-mer frequency, TF over GST control); in assay [2], 1.16 fold enrichment (6-mer frequency, TF over GST control); in [3] it was 1.21 fold enrichment (6-mer frequency, TF over GST control); in assay [4], 1.11 fold enrichment (6-mer frequency, TF over GST control); in assay [5], 1.21 fold enrichment (6-mer frequency, TF over GST control); in [6], 1.07 fold enrichment (6-mer frequency, TF over GST control). Also, the binding signal in [7] was 1.16 fold enrichment (6-mer frequency, TF over GST control); in assay [8], 1.16 fold enrichment (6-mer frequency, TF over GST control); in assay [9], 1.41 fold enrichment (6-mer frequency, TF over GST control); in assay [10], 1.2 fold enrichment (6-mer frequency, TF over GST control); in assay [11], 1.14 fold enrichment (6-mer frequency, TF over GST control); in [12], 1.25 fold enrichment (6-mer frequency, TF over GST control). The binding signal is 1.2 fold enrichment (6-mer frequency, TF over GST control) in assay [13]; 1.19 fold enrichment (6-mer frequency, TF over GST control) in assay [14]; 1.28 fold enrichment (6-mer frequency, TF over GST control) in assay [15]; 1.12 fold enrichment (6-mer frequency, TF over GST control) in [16]; 1.21 fold enrichment (6-mer frequency, TF over GST control) in [17]; 1.16 fold enrichment (6-mer frequency, TF over GST control) in assay [18].

The values are drawn from publication PMC7862700, “An all-to-all approach to the identification of sequence-specific readers for epigenetic DNA modifications on cytosine”.
